Hits are enriched below; roughly 8.7% of the tested compounds scored in any of these assays.
G9a inh: inhibitors of human histone lysine methyltransferase G9a; G9a H3K9 monomethylation, AlphaScreen, 2 h; Q96KQ7; Potency, µM (highest dose often 102 µM), for inactives: at the top dose activity, negative = inhibition, hits mostly inhibitors; AID 504332; 350,000 compounds, 8.8% hits; further: on the % scale 0 is the no-effect control and ±100 the full control effect; nearly all actives have a fitted effect of over 75% in size
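Signal arises when biotinylated H3K9 peptide, once monomethylated, bridges streptavidin donor and antibody-captured acceptor beads. Enzyme at 20 nM was preincubated 15 min with test compounds; peptide 500 nM and SAM 20 uM then reacted for 2 h.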
ALOX12 inh: ALOX12 (human) lipoxygenase inhibition; P18054; purified 12hLO, xylenol orange hydroperoxide absorbance; 580,000 compounds, 1.1% hits; Potency, µM (series often up to 108 µM), for inactives: at the highest dose activity change, negative = inhibition, actives largely listed as inhibitors; further: on the % scale 0 is the no-effect control and ±100 the full control effect
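Purified human 12hLO at 150 nM in 25 mM Hepes, 0.01% Triton X-100, pH 7.0, preincubated 15 min at room temperature with compound. Reaction started with 40 uM arachidonic acid, 30 min at room temperature. Hydroperoxide measured by Fe-xylenol orange, 573/405 nm absorbance ratio.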
HP1b chromo inh: inhibitors of HP1-beta chromodomain binding to methylated histone tails; P83916; AlphaScreen HP1-beta / biotin-H3K9me3 peptide binding; Potency, µM (titrated, usually from 114 µM), for inactives: at the highest dose activity change, negative = inhibition, hits mostly inhibitors; 390,000 compounds, 0.56% hits; further: nearly all actives have a fitted effect of over 70% in size
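AlphaScreen: HP1-beta (50 nM) preformed 30 min with biotin-H3(1-18)K9me3 peptide (50 nM) in PBS pH 7.4, 0.01% Tween-20. Compound added for 30 min at RT, then streptavidin donor/nickel chelate acceptor beads (10 ug/mL) for 30 min.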
Sfp inh: inhibitors of Bacillus subtilis Sfp phosphopantetheinyl transferase. Biochemical Sfp PPTase activity, qHTS. Potency, µM, for the others: largest response in the series, negative = inhibition, most hits filed as inhibitors. 310,000 compounds, 3.5% hits;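 further: the enzyme is Sfp with the accession as filed and its product quenches rhodamine fluorescence; 0% = enzyme reaction without inhibitor and -100% = no enzyme wells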
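Sfp 15 nM + cpd, 15 min RT; start w/ rhodamine-CoA 5 uM, BHQ-2-YbbR 12.5 uM (final); 50 mM Hepes pH 7.6, 10 mM MgCl2, 0.01% NP-40, 0.01% BSA; read 525/598 nm at 0 and 30 min.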
JMJD2A Tudor inh: JMJD2A Tudor domain (human) inhibition; O75164; Potency, µM (top dose mostly 114 µM), inactives show at the highest dose activity change, negative = inhibition, usual class: inhibitors; AlphaScreen JMJD2A-Tudor / H3K4me3 peptide binding; 390,000 compounds, 4.4% hits; further: on the % scale 0 is the no-effect control and ±100 the full control effect; nearly all actives have a fitted effect of over 50% in size
Target sequence (O75164 whole entry, looked up, the tested form may be a part): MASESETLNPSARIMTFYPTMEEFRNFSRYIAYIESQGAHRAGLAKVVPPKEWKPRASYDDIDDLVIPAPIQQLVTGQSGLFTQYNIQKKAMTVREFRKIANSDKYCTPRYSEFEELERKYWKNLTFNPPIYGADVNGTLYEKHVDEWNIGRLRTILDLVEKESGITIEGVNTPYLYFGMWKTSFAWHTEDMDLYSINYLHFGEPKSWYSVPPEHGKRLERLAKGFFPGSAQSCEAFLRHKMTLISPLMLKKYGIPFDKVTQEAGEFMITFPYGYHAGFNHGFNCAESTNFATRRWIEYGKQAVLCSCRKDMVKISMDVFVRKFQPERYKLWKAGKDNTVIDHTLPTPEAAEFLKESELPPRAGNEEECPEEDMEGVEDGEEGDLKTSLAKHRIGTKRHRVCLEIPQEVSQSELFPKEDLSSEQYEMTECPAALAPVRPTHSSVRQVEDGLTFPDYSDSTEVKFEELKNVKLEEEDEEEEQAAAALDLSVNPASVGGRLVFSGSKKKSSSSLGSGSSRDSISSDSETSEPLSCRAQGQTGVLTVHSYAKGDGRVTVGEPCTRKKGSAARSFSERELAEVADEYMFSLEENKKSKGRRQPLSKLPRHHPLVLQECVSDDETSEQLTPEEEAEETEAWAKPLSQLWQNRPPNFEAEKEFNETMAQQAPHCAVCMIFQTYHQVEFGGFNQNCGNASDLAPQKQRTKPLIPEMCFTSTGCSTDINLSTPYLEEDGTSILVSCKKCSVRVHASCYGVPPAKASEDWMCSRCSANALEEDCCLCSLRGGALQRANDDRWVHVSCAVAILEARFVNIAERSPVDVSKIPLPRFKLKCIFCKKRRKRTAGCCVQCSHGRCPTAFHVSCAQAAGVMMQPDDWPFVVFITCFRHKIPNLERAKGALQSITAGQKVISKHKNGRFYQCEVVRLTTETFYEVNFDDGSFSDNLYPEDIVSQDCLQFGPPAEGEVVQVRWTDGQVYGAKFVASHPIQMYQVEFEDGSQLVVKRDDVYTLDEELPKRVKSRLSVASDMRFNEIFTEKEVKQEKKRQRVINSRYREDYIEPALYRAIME
BAZ2B inh: inhibitors of human BAZ2B bromodomain; Q9UIF8; AlphaScreen BAZ2B-H3K14Ac peptide displacement; Potency, µM (series often up to 114 µM), without a hit: top-dose activity change, negative = inhibition, most hits filed as inhibitors; AID 504333; 360,000 compounds, 4.4% hits; further: on the % scale 0 is the no-effect control and ±100 the full control effect; nearly all actives have a fitted effect of over 60% in size
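AlphaScreen luminescence quantifies BAZ2B engagement of H3K14Ac peptide; the protein and biotinylated peptide are both at 50 nM final, buffer PBS pH 7.4 with 0.01% Tween-20, all steps at room temperature.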
* hit, by the source's call; ? = inconclusive; / = not tested or not shown; ! = repeats disagree; [ ] = dose if it differs, or a comment. The call rests on the fitted dose curve; in most records, active means well fitted curve in the direction sought with a large enough effect; inconclusive means small, poorly fitted or top-dose-only effect, or another doubt; inactive means no such curve, though single readings can be large; an effect the other way counts as inactive or inconclusive. Potency means the concentration at half of the fitted maximal effect.

SMILES	G9a inh	ALOX12 inh	HP1b chromo inh	Sfp inh	JMJD2A Tudor inh	BAZ2B inh
Cc1nccc(-c2ccccc2)c1C(=O)N(C)Cc1csc(C(C)C)n1	/	7.0%	/	/	/	/
COc1ccccc1-c1n[nH]c(=S)o1	?	?	6.6%	-18.7%	-5.3%[11.4 µM]	5.5%
Cc1ccc(C)n1-c1sc2c(c1C#N)CCCC2	-5.7%[59 µM]	-24.8%	-1.5%	-4.4%	-13.2%	5.2%
CN1CCN(c2nc(-c3cccs3)cs2)CC1	35.5µM*	-16.7%	-15.0%	56.2µM*	?	?
CCOC(=O)c1c(-c2ccc(C)o2)csc1NC(=O)CN1CCC(C(N)=O)CC1	44.7µM*	-0.5%	?	31.6µM*	-16.6%	?
Nc1nn(-c2ccccc2)c(N)c1N=Nc1ccccc1F	?	9.4%	-33.5%	-8.2%	?	35.5µM*
C[C@@H]1C=C(C(=O)O)O[C@H](OCc2ccc(CO)cc2)C1	-126.2%[59 µM]	?	23.4%	-3.0%	-13.6%	-37.6%
Cc1[nH]c2ccccc2c1/C=N/Nc1ccc(F)cc1F	31.6µM*	/	/	5.5%	/	44.7µM*
O=c1c(C=NCCCn2ccnc2)c(-c2ccccc2)[nH]n1-c1nc2ccccc2s1	-6.3%[12.7 µM]	-3.5%	-3.6%	13.0%	?	?
N#Cc1c(/N=C/c2ccco2)sc2c1CCCCC2	?	-21.5%	?	-0.2%	-19.4%	35.5µM*
Cc1ccc(N/N=C/c2ccc(C)s2)cc1	/	56.2µM*	/	/	/	/
CCOC(=O)c1[nH]c(C)c(C(=O)OC)c1C	-0.4%	210.0%	-5.0%	9.0%	-22.8%	-12.5%
COc1ccc(N2CCN(C(=O)c3ccc(C(C)(C)C)cc3)CC2)cc1	?	?	?	?	56.2µM*	44.7µM*
Nc1cc(=O)[nH]c(SCC(=O)Nc2nc3ccc([N+](=O)[O-])cc3s2)n1	39.8µM*	/	/	-17.9%	/	?
Fc1ccccc1COc1ccc(Br)cc1CNCc1ccncc1	?	?	40.3%	79.4µM*	-16.4%	-13.4%
O=C(Nc1c(-c2ccccc2)nc2sccn12)c1cccc(S(=O)(=O)N2CCCC2)c1	/	2.2%	/	/	/	/
Cc1ccc(NC(=O)Nc2cccs2)c(Cl)c1	0.5%[59 µM]	0.0%	20.9%	-25.4%	-8.6%	-4.0%
C[N+]1(CCCCCCC(=O)/C=N/O)CCCCCC1	14.1µM*	-1.3%	22.3%	1.3%	-5.9%	-28.0%
Cc1nnc(NC(=O)COc2ccccc2)s1	?	7.3%	9.4%	6.0%	-26.0%	-6.1%
COc1ccc(C2Nc3ccccc3C(=O)N2CCCN(C)C)cc1COc1ccc(NC(C)=O)cc1 (stereo unspecified)	/	/	/	/	79.4µM*	/
CCN1CCN(c2ccc(N=Cc3ccccc3O)cc2)CC1	50.1µM*	-22.2%	18.4%	17.9%	-5.7%	-32.4%
COCCN1CSC(=S)N(Cc2ccco2)C1	44.7µM*	13.3%	-29.5%	31.6µM*	?	-0.4%
Cc1ccc(C2Cn3nnc(C(=O)N4CCN(C(=O)Cc5cccs5)CC4)c3CO2)cc1 (stereo unspecified)	/	7.5%	/	/	/	/
COc1cc(C#Cc2c(-c3cncn3C)n(C)c3ccc(-c4ccc(CN5CCOCC5)cc4)cc23)cc(OC)c1	/	23.8%	4.3%	/	8.91µM*	/
CS(=O)(=O)Nc1ccc(-c2csc(NC3CC3)n2)cc1	/	10µM*	/	/	/	/
SMILES	G9a inh	ALOX12 inh	HP1b chromo inh	Sfp inh	JMJD2A Tudor inh	BAZ2B inh
COc1cccc(CCC(=O)Nc2nc(C)c(C(C)=O)s2)c1OC	/	-16.8%	/	/	/	/
c1ccc(Cc2nnc3sc(-c4ccco4)nn23)cc1	35.5µM*	50.4%	?	-4.9%	?	?
CN(C)c1ccc(/C=N/NC(=S)NCc2ccco2)cc1	-14.5%[59 µM]	2.6%	6.8%	-3.2%	-24.5%[57.1 µM]	?
Cc1c2c(=O)n(-c3ccc(Cl)cc3)[nH]c2cc(=O)n1Cc1ccc(F)cc1	/	-13.1%	/	/	/	/
COc1ccc(N2C(N)=C(C#N)C(c3cccnc3)C3=C2CC(C)(C)CC3=O)cc1 (stereo unspecified)	11.2µM*	?	44.3%	11.0%	-21.9%	-4.5%
CN1C(=O)N(C)c2ccc(C=O)c3cccc1c23	-18.7%	-21.9%	87.0%	0.4%	-16.1%	-2.0%
Nc1ccc2nc(SCC(=O)N3CCN(c4ccccc4)CC3)sc2c1	50.1µM*	0.0%	3.6%	5.8%	-31.4%	?
CCOC(=O)c1c(-c2ccc(C)o2)csc1NC(=O)CSc1nncs1	10µM*	-18.9%	?	7.94µM*	56.2µM*	-3.1%
Cc1nnc(NC(=O)CSc2nc3ccccc3[nH]2)s1	-18.9%	-19.3%	30.8%	2.6%	-6.2%	/
CN1C(=O)/C(=C/c2cc(N=Nc3ccccc3)ccc2O)SC1=S	8.91µM*	?	?	-6.1%	5.01µM*	2.24µM*
CC(NCc1ccccc1C#N)c1ccccc1F (stereo unspecified)	/	39.8µM*	/	/	/	/
Cc1cccc(N2CCN(CC(=O)Nc3nccs3)CC2)c1C	25.3%[12.7 µM]	?	10.3%	12.9%	-20.1%	-3.7%
Cc1ccc(-n2c(O)c(/C=N/n3cnnc3)c3ccccc3c2=O)cc1	?	-23.2%	-4.0%	7.9%	56.2µM*	50.1µM*
Cc1cccc(CC(=O)N2CCC3(CC2)CC(O)CCO3)c1 (stereo unspecified)	/	5.1%	/	/	/	/
O=C1C(Cl)=C(Nc2ccc(O)cc2)C(=O)c2ccccc21	11.2µM*	0.0%	?	-22.1%	?	?
CN1CCN(c2nc(-c3cc4ccccc4o3)cs2)CC1	?	7.1%	33.6%	-7.8%	-5.0%	?
CC1(C)CC(=O)C2=C(C1)N(c1cccnc1)C(N)=C(C#N)C2c1cccs1 (stereo unspecified)	-14.5%[59 µM]	-15.3%	42.0%	?	-10.6%	-4.1%
O=C(c1cccnc1)N1CCC2(CC1)CC(OCC1CC1)CCO2 (stereo unspecified)	/	15.4%	/	/	/	/
CCCN1CCC(=O)N([C@H](CO)CC(C)C)CC1	31.6µM*	-3.0%	11.7%	3.7%	-12.5%	-26.1%
Cc1nn(-c2ccc(C(=O)NC3CCCC3)cc2)c(NC(=O)C2CC2)c1-c1ccccc1	/	-0.4%	/	/	/	/
CCCCCCS(=O)[C@H]1CS(=O)(=O)C[C@@H]1S(=O)CCCCCC (stereo partly specified)	8.91µM*	?	45.1%	-2.3%	-7.5%	-4.2%
